# Shown are actives, neighbours in structure and some others; about 10% of the full set was active somewhere.
# PLK1 PBD block – qHTS for Inhibitors of PLK1-PDB (polo-like kinase 1 - polo-box domain): Primary Screen; Plk1 PBD binding of FITC phosphopeptide, fluorescence polarization; Potency, µM, for inactives: max response, negative = inhibition, hits mostly inhibitors; 360,000 tested, 2.8% active; also: potency is read from the fitted curve at half-maximal effect; series mostly up to about 57 µM; nearly all actives have a fitted effect of over 65% in size
# Target sequence (P53350 whole entry, looked up, the tested form may be a part): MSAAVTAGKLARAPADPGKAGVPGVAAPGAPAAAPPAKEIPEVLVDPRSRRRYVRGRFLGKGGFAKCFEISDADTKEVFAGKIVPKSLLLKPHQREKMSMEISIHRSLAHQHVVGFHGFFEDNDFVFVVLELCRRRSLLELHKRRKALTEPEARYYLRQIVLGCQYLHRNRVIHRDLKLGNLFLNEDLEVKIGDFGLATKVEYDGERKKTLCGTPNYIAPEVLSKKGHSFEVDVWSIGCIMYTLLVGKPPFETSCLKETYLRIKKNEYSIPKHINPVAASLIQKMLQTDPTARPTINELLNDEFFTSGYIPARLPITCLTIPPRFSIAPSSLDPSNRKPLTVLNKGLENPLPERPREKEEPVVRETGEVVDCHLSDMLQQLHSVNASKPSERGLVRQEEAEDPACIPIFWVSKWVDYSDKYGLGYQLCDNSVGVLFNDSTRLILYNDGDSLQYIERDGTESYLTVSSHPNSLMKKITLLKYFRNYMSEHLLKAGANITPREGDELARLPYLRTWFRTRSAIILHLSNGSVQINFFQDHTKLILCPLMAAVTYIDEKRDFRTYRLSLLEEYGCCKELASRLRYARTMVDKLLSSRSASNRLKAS
# VDR inh – Inhibitors of the vitamin D receptor (VDR): qHTS | Vitamin D3 receptor (Homo sapiens), P11473 | VDR-SRC2-3 peptide fluorescence polarization, 2 h | Potency, µM, inactives show max response, negative = inhibition, actives largely listed as inhibitors | 400,000 tested, 0.93% active | AID 504847, 2011; also: potency is read from the fitted curve at half-maximal effect
#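 Compounds are added to VDR with labelled SRC2-3 coactivator peptide and held 2 h at room temperature. Inhibition of the VDR–peptide interaction is then read as a change in fluorescence polarization.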
# CCT modulator – High-Throughput Screening for Modulators of Cytosolic Chaperonin Activity; purified chaperonin ATPase assay, HTRF ADP detection, 30 min; AID 651819, 2012; 360,000 tested, 0.3% active; activity change, % (no concentration beside the values), hits read low; in the data active = activity change below about -30%
#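 First, chaperonin was dispensed at 40 nM or 20 nM final depending on batch activity. Next, compounds were pinned at 76 uM and ATP added at 10 uM. After 30 min at 37 °C, ADP detection reagents ran 30 min at ambient temperature.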
# MmCpn inh – Inhibitors of TCP-1 ring complex (TRiC) of Methanococcus maripaludis (MmCpn): qHTS | 330,000 tested, 0.031% active | Potency, µM (titrated, usually from 76.9 µM), for the others: at the top dose activity, negative = inhibition, actives largely listed as inhibitors | purified Mm-Cpn ATPase, ADP Transcreener TR-FRET | Chaperonin Mm-Cpn (Methanococcus maripaludis); also: potency is read from the fitted curve at half-maximal effect; nearly all actives have a fitted effect of over 80% in size
#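 TR-FRET (320 nm excitation; 590 and 665 nm emission) reports ADP made from 10 uM ATP by 25 nM enzyme; compounds were preincubated 10 min, reaction run 30 min, both at 37°C.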
# Sfp inh – qHTS Assay for Inhibitors of Bacillus subtilis Sfp phosphopantetheinyl transferase (PPTase); 310,000 tested, 3.5% active; 4'-phosphopantetheinyl transferase ffp (Bacillus subtilis), Q9F4F7; Potency, µM, inactives show largest response in the series, negative = inhibition, usual class: inhibitors; Biochemical Sfp PPTase activity, qHTS; AID 1490, 2009;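 also: the enzyme is Sfp with the accession as filed and its product quenches rhodamine fluorescence; potency is read from the fitted curve at half-maximal effect; 0% = enzyme reaction without inhibitor and -100% = no enzyme wells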
#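 After 15 min at room temperature with compound, 15 nM Sfp received 5 uM rhodamine-CoA plus 12.5 uM BHQ-2-ybbR (50 mM Hepes pH 7.6, 10 mM MgCl2). Rate came from the fluorescence difference over 30 min, ex 525/em 598 nm.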
# G9a inh – qHTS Assay for Inhibitors of Histone Lysine Methyltransferase G9a | Histone-lysine N-methyltransferase EHMT2 (Homo sapiens), Q96KQ7 | G9a H3K9 monomethylation, AlphaScreen, 2 h | Potency, µM (top dose mostly 102 µM), for the others: top-dose activity, negative = inhibition, actives largely listed as inhibitors | 350,000 tested, 8.8% active; also: potency is read from the fitted curve at half-maximal effect; nearly all actives have a fitted effect of over 75% in size
#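 Chemiluminescent proximity detection of H3K9 monomethylation, read after 10 min bead incubation in the dark. Reaction: 20 nM G9a, 500 nM biotin-H3K9 peptide, 20 uM SAM cofactor, 2 h, room temperature, following 15 min enzyme-compound preincubation.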
# Active calls of the source: *; u = inconclusive; x = no result given; ! = a repeat was not active; [ ] = remark or other dose. Unless noted, calls follow the shape of the dose curve; as a rule, active = well fitted curve in the direction sought with a large enough effect; inconclusive = small, poorly fitted or top-dose-only effect, or another doubt; inactive = no such curve, though single readings can be large; an effect the other way counts as inactive or inconclusive. Unless noted, % is scaled to controls: 0 for no effect and ±100 for the full control effect.
SMILES,PLK1 PBD block,VDR inh,CCT modulator,MmCpn inh,Sfp inh,G9a inh
CC(=O)c1c(O)ccc2c(-c3ccccc3)cc(=O)oc12,-2.8%,-4.0%,1.1,-0.6%,20.8%,8.8%[59 µM]
NC(=O)CSc1oc(-c2cccs2)nc1S(=O)(=O)c1ccc(Br)cc1,x,15.6%,x,x,x,-2.8%[59 µM]
N=C1S/C(=C\c2ccco2)C(=O)N1c1nccs1,-10.1%,5.8%,-1.3,-1.6%,u,35.5µM*
Cc1ccc(-n2c(N)c(C(=O)NCc3cccnc3)sc2=S)cc1,28.2µM*,-19.0%,-0.2,-3.4%,35.5µM*,10µM*
O=C(CC1C(=O)NCCN1Cc1ccccc1)NCCCOc1cccnc1 (configuration not stated),-6.5%,1.3%,-3.8,-7.6%,-0.1%,50.1µM*
CC[C@H](C)[C@H](NC(=O)[C@H](CCC(=O)O)NC(=O)CNC(=O)[C@H](CCCCN)NC(=O)[C@H](CCC(=O)O)NC(=O)[C@H](CCSC)NC(=O)[C@H](CCSC)NC(=O)[C@H](CCSC)NC(=O)[C@H](CCC(=O)O)NC(=O)CNC(=O)[C@H](CO)NC(=O)[C@H](CO)NC(=O)[C@H](CO)NC(=O)[C@@H](N)CC(N)=O)C(=O)N[C@@H](CCCCN)C(=O)O,x,0.0%,x,x,-0.2%,x
Cc1ccc(-n2ncc(C(=O)N3CCN(Cc4ccccc4)CC3)c2C2CCN(C(=O)OC(C)(C)C)CC2)c(C)c1,x,9.4%,x,x,x,-35.2%[59 µM]
CCOCCCNC(=O)Cn1nc(CC)n2c(cc3c(OC)cccc32)c1=O,x,4.7%,x,x,x,18.0%[59 µM]
O=C(/C=N/O)NCCCN1CCCCCC1,-0.3%,5.5%,2.7,-2.8%,1.7%,44.7µM*
Cc1cccc(OCCSc2nnc(-c3cccs3)o2)c1,x,-5.8%,x,x,x,175.1%[59 µM]
S=C(Nc1cccc(Cl)c1)Nc1ccccc1Oc1ccccc1,-7.3%,1.6%,-1.4,-1.6%,9.3%,102.2%[59 µM]
CC(NCC1(N2CCOCC2)CCCCC1)C(=O)N1CCc2ccccc21 (configuration not stated),-7.6%,-14.3%,0.3,-1.1%,-1.2%,u
C=CCN1C(=O)/C(=C2/Sc3ccccc3N2CCCS(=O)(=O)O)SC1=S,10.6µM*,0.9%,1.0,-0.2%,44.7µM*,39.8µM*
COc1ccc(-c2[nH]c(-c3ccc(C)cc3)nc2SCC(=O)NC2CCCC2)cc1,-4.6%,-2.5%,0.0,-0.5%,10.0%,50.1µM*
c1ccc(Cc2nnc3sc(C4COc5ccccc5O4)nn23)cc1 (configuration not stated),15µM*,u,-0.6,-2.2%,u,10µM*
O=C(CSc1nnc2[nH]c(=O)cc(-c3ccccc3)n12)Nc1ccc(OC(F)(F)F)cc1,x,-0.6%,x,x,x,u
Cc1c(Cl)cccc1NC(=O)c1cnc2sc(N3CCCC3)nn2c1=O,x,7.8%,x,x,x,5.2%[59 µM]
COc1ccc([C@@H]2Sc3ccccc3N(CCN(C)C)C(=O)[C@@H]2OC(C)=O)cc1,-2.7%,-6.5%,0.2,-3.1%[15.4 µM],-10.9%,3.16µM*!
CC(C)c1cc(CNC(=O)CC2C(=O)NCCN2CC2CCCCC2)on1 (configuration not stated),-4.9%,-1.4%,2.0,-0.5%,7.3%,50.1µM*
Cc1cccc(OCC(O)CN2CCN(c3ccccn3)CC2)c1C (configuration not stated),-11.4%,3.1%,-0.3,-1.4%,-1.6%,44.7µM*
CCCCN1C2=C(C(=O)CC(C)(C)C2)C(c2ccccc2)C2=C1c1ccccc1C2=O (configuration not stated),-0.7%,-0.1%,0.8,-0.7%,56.2µM*,u
O=Cc1ccc(-c2cccc(C(=O)O)c2)o1,-21.7%,-20.4%,2.3,-7.2%,u,50.1µM*
COc1cccc2[nH]c(C(=O)NN)c(N)c12,-11.1%,-0.2%,0.5,-3.4%,-1.0%,50.1µM*
CCOC(=O)c1c(NC(=O)C2CCCO2)sc(C)c1C (configuration not stated),-8.4%,3.8%,-0.6,-0.1%,-4.2%,-1.0%
Nc1cc(S(=O)(=O)O)cc2ccc(S(=O)(=O)O)cc12,-10.4%,4.9%,-2.4,x,x,x
SMILES,PLK1 PBD block,VDR inh,CCT modulator,MmCpn inh,Sfp inh,G9a inh
COc1ccc(Cl)cc1NC(=O)c1c(NCc2ccc(C)o2)sc2c1CCCC2,x,-14.0%,x,x,x,u
Nc1c(Cl)ncnc1N/N=C/c1cccc(O)c1,-7.1%,-25.9%,0.5,-0.3%,56.2µM*,30.5%[12.7 µM]
N#Cc1c(Cl)nsc1NN,29.9µM*,-4.4%,-1.7,-1.7%,39.8µM*,7.08µM*
CC(C(=O)OCC(=O)c1ccccc1)N1C(=O)c2ccccc2C1=O (configuration not stated),29.9µM*,u,-1.7,1.4%,-8.2%,0.1%
CCO/C=C1/C(=O)N(c2ccccc2OC)C(=O)c2ccccc21,-27.9%,-19.7%,0.4,0.7%,-4.1%,28.2µM*
CCCOP(=O)(c1ccc(N(C)C)cc1)C(O)c1ccc(N(C)C)cc1 (configuration not stated),-7.4%,0.4%,0.6,0.4%,9.9%,0.708µM*
c1ccc(-c2ccccc2OCCCN2CCOCC2)cc1,-10.0%,-4.1%,-3.4,-0.1%,-7.7%,x
CCOC(=O)c1ccc(NC(=O)/C(C#N)=C/c2ccc(OC)cc2)cc1,x,-13.4%,x,x,x,10.5%[59 µM]
O=C(NCc1cccs1)c1ccc(CSc2nc3ccncc3n2Cc2cccc(F)c2)cc1,x,6.8%,x,x,x,u
Cc1ccc(S(=O)(=O)N2[C@@H](c3cccc(Cl)c3)C(C(=O)O)=CC[C@H]2c2cccc(C)c2)cc1,u,-25.4%,-1.3,0.2%,x,12.7%[2.33 µM]
CCCNC(=O)C/C(C)=N/NC(=O)C(=O)Nc1ccccn1,-7.0%,1.5%,3.0,-0.2%,-5.7%,50.1µM*
COc1ccccc1-c1nn2c(C(F)(F)F)nnc2s1,-8.6%,7.5%,0.6,-1.3%,15.7%,-12.8%
CCOC(=O)c1cccnc1SCc1cc(=O)n2ccccc2n1,-13.7%,-3.3%,-2.9,-1.0%,18.1%,-30.3%
O=C(/C=C/c1ccco1)NC(=S)Nc1cccc([N+](=O)[O-])c1,-24.3%,-13.5%,1.0,-0.9%,31.6µM*,-42.5%[59 µM]
Clc1ccc(Cl)c(-c2nc(-c3ccncc3)no2)c1,6.1%,8.1%,1.1,-5.2%,6.7%,26.8%
CCOC(=O)c1cc(-c2cccnc2)nn1-c1ccccc1C,26.7µM*,u,-3.7,-4.8%,-6.4%,1.8%

# Bioassay records (PubChem)
